The text below walks through data of ChEMBL document CHEMBL1961873, “Compounds: GSK PKIS; Assays: Nanosyn kinase panel” (2012).

Assay [1] addresses T1, Mitogen-activated protein kinase 12 (Homo sapiens) (UniProt P53778).
T1 sequence (whole entry): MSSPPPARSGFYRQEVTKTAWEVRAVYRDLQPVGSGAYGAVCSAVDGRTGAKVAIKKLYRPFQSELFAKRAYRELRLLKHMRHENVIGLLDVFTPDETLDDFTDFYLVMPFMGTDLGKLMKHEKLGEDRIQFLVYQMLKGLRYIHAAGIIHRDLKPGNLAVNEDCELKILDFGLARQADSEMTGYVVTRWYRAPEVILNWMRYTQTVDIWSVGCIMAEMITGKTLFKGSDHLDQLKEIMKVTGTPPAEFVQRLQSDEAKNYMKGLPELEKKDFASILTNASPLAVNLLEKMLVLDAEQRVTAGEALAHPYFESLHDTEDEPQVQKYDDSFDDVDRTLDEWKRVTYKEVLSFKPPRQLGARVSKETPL
The following applies: at 1 µM.

The target of assay [2] is SRSF protein kinase 1 (Homo sapiens) (UniProt Q96SB4). The following applies: at 0.1 µM.
For assay [3] the target is unchanged. The note with it: at 1 µM.
The target in assay [4] is Phosphatidylinositol 4,5-bisphosphate 3-kinase catalytic subunit alpha isoform (Homo sapiens) (UniProt P42336). The note with it: at 0.1 µM.
For assay [5] the target is unchanged. The following applies: at 1 µM.
In assay [6] the target is T2, Phosphatidylinositol 4,5-bisphosphate 3-kinase catalytic subunit delta isoform (Homo sapiens) (UniProt O00329).
T2 sequence (whole entry): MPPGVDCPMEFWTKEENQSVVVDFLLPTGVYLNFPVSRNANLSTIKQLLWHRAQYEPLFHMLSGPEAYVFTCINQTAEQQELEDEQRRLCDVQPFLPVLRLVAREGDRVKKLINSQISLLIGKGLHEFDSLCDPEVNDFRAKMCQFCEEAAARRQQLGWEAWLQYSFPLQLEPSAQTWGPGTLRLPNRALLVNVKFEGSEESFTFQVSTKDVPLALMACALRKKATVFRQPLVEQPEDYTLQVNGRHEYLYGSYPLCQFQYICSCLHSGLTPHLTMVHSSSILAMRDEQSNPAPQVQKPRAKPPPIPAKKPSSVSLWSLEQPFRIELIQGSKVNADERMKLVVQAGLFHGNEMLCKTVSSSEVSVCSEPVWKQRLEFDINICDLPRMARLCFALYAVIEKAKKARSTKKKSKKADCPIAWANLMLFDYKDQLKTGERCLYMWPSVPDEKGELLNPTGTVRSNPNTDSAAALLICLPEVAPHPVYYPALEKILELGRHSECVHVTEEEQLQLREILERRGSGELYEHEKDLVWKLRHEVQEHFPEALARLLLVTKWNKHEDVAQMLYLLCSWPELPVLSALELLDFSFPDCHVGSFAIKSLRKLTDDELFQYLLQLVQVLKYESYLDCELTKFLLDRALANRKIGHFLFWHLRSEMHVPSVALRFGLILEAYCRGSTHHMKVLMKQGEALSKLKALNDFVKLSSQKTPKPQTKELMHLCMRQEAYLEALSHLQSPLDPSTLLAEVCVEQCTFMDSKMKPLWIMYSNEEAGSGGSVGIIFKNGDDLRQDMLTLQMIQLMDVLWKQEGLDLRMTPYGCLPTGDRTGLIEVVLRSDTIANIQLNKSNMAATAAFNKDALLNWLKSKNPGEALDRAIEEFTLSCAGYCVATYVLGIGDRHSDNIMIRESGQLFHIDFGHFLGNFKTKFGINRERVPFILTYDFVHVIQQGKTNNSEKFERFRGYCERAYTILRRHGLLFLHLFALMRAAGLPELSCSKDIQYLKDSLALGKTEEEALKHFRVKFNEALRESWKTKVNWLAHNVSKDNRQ
The following applies: at 0.1 µM.

In assay [7] the target is T2, Phosphatidylinositol 4,5-bisphosphate 3-kinase catalytic subunit delta isoform (Homo sapiens). The note with it: at 1 µM.
In assay [8] the target is Phosphatidylinositol 4-kinase beta (Homo sapiens) (UniProt Q9UBF8). The note with it: at 0.1 µM.
The target is the same in assay [9]. The note with it: at 1 µM.
The target of assay [10] is Sphingosine kinase 1 (Homo sapiens) (UniProt Q9NYA1). The note with it: at 0.1 µM.
The target is the same in assay [11]. The following applies: at 1 µM.
The target in assay [12] is T3, Sphingosine kinase 2 (Homo sapiens) (UniProt Q9NRA0).
T3 sequence (whole entry): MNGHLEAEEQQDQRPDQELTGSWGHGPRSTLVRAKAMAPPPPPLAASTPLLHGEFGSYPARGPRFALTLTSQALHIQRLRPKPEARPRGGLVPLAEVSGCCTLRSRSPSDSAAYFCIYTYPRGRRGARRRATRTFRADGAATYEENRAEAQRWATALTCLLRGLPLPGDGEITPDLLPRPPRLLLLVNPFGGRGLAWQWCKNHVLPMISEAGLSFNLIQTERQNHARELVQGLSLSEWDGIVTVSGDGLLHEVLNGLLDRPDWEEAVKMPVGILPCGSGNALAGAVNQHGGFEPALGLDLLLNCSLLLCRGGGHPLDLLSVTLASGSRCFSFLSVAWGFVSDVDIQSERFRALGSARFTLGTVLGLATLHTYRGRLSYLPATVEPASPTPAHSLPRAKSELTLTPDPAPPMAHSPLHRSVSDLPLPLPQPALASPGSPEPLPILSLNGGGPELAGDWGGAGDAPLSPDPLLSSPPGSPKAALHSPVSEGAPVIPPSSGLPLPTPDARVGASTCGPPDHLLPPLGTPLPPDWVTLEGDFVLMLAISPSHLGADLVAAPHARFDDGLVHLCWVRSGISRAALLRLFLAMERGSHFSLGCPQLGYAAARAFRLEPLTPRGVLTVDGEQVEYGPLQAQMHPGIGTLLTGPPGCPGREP
The following applies: at 0.1 µM.

Assay [13] concerns the target T3, Sphingosine kinase 2 (Homo sapiens). The following applies: at 1 µM.
In assay [14] the target is Casein kinase II subunit alpha (Homo sapiens) (UniProt P68400). The following applies: at 0.1 µM.
Assay [15] has the same target. The following applies: at 1 µM.
Assay [16] deals with T4, Inhibitor of nuclear factor kappa-B kinase subunit alpha (Homo sapiens) (UniProt O15111).
T4 sequence (whole entry): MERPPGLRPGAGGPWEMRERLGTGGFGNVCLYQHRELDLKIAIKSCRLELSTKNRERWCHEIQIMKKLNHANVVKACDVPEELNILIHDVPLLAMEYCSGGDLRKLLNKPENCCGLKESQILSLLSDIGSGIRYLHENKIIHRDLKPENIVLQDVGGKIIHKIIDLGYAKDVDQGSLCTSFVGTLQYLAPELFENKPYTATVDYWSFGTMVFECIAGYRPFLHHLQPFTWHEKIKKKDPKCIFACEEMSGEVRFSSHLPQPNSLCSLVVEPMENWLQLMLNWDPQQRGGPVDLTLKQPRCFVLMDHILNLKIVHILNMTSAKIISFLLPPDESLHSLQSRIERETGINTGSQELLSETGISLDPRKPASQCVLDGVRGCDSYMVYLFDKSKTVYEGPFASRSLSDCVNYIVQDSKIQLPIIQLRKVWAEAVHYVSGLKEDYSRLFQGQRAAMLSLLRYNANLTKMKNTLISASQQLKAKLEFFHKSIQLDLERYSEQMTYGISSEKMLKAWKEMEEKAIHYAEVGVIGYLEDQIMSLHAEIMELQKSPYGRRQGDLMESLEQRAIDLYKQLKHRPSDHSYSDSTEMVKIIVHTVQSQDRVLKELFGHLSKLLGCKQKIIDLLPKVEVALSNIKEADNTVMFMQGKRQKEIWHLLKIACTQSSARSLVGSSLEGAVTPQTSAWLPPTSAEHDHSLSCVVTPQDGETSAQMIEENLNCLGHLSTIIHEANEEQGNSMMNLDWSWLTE
The following applies: at 0.1 µM.

For assay [17], the target named is T4, Inhibitor of nuclear factor kappa-B kinase subunit alpha (Homo sapiens). The following applies: at 1 µM.
Assay [18] has as its target T5, Inhibitor of nuclear factor kappa-B kinase subunit beta (Homo sapiens) (UniProt O14920).
T5 sequence (whole entry): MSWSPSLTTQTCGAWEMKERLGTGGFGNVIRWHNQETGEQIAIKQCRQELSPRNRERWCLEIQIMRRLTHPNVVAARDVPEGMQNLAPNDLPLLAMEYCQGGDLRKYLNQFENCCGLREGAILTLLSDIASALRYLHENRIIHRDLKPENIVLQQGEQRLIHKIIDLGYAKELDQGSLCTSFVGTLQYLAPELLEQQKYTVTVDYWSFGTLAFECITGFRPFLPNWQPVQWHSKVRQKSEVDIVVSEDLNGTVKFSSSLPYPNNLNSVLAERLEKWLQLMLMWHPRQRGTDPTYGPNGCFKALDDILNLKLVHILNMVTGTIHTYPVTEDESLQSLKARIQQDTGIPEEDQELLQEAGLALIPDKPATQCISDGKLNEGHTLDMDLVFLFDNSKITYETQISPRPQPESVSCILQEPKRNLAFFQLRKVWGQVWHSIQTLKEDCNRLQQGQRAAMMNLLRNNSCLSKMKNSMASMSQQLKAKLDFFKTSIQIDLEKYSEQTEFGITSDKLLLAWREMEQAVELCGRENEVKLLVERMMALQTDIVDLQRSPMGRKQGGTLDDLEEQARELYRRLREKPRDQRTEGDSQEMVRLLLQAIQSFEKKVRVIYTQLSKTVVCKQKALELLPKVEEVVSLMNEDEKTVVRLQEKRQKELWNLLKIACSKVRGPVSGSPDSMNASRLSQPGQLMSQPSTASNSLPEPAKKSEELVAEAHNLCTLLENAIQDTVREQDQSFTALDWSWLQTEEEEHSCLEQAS
The following applies: at 0.1 µM.

Assay [19] addresses T5, Inhibitor of nuclear factor kappa-B kinase subunit beta (Homo sapiens). The note with it: at 1 µM.
Assay [20] addresses T6, Inhibitor of nuclear factor kappa-B kinase subunit epsilon (Homo sapiens) (UniProt Q14164).
T6 sequence (whole entry): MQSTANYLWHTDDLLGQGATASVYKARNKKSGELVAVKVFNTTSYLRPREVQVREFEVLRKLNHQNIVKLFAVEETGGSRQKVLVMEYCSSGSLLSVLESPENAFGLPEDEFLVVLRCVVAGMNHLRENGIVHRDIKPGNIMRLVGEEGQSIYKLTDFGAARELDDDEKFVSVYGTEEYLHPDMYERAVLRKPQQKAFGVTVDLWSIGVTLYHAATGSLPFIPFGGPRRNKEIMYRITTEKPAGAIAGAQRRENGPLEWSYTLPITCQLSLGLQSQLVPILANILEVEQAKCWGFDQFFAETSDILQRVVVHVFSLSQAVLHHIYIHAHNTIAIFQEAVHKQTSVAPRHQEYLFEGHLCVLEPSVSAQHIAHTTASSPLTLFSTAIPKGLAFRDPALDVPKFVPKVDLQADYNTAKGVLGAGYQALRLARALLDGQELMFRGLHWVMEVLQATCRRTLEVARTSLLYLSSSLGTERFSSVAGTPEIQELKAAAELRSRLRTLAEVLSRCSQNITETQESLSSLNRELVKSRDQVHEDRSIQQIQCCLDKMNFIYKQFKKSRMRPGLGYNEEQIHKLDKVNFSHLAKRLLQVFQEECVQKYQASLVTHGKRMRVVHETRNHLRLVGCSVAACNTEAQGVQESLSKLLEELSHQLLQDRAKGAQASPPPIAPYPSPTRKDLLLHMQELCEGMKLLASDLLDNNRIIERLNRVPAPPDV
The note with it: at 0.1 µM.

Broadly, the inhibition is the drop in the measured response relative to a control, in per cent.

Phosphatidylinositol 4-kinase beta (Homo sapiens), sequence (Q9UBF8 2-816 limits assumed): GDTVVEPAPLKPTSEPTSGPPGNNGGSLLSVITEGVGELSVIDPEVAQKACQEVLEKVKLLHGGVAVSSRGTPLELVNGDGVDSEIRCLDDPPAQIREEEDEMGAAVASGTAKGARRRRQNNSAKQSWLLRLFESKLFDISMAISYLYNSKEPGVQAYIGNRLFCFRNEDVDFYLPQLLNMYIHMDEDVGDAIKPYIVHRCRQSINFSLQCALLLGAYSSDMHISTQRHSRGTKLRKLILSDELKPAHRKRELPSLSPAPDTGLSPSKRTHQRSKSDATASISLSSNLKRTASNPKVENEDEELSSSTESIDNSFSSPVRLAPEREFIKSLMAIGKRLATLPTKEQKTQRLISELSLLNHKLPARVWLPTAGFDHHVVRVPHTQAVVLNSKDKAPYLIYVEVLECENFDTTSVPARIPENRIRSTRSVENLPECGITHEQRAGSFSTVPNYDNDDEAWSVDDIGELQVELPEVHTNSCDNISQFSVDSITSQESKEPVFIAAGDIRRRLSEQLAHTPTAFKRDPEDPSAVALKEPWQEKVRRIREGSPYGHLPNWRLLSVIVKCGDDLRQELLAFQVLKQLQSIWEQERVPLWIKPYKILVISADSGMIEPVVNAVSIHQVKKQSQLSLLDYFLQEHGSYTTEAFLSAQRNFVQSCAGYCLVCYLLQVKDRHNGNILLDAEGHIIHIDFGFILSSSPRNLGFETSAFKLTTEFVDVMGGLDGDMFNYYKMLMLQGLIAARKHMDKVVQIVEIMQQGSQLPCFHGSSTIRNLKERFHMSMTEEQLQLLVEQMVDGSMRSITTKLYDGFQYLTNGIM
Casein kinase II subunit alpha (Homo sapiens), sequence (P68400 whole entry, looked up): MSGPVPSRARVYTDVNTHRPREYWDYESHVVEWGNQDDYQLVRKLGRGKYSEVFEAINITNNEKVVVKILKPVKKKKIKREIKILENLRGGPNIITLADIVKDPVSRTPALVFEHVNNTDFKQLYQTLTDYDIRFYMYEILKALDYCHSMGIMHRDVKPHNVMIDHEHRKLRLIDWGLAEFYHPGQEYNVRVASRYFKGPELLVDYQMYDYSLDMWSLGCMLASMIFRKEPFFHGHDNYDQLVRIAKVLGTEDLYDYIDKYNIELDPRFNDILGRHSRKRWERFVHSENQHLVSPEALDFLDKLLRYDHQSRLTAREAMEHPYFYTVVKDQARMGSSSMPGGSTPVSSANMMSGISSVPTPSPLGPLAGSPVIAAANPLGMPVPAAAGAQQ
SRSF protein kinase 1 (Homo sapiens), sequence (Q96SB4 whole entry): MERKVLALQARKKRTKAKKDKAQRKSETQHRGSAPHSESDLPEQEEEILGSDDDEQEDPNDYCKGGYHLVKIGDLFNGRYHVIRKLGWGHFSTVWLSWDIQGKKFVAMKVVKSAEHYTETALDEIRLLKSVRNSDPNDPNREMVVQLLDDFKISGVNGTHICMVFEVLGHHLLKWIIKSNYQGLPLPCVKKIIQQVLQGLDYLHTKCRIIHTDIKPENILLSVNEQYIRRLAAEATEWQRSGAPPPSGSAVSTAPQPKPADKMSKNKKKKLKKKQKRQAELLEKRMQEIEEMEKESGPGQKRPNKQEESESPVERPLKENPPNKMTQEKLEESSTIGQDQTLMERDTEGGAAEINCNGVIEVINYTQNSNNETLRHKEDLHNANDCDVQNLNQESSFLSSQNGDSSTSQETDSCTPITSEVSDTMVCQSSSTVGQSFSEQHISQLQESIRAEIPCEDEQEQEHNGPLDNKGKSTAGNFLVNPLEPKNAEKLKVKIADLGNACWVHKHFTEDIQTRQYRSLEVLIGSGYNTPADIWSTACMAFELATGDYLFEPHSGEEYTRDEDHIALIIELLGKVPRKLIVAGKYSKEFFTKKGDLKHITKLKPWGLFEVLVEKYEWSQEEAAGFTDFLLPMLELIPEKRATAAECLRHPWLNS
Sphingosine kinase 1 (Homo sapiens), sequence (Q9NYA1 whole entry): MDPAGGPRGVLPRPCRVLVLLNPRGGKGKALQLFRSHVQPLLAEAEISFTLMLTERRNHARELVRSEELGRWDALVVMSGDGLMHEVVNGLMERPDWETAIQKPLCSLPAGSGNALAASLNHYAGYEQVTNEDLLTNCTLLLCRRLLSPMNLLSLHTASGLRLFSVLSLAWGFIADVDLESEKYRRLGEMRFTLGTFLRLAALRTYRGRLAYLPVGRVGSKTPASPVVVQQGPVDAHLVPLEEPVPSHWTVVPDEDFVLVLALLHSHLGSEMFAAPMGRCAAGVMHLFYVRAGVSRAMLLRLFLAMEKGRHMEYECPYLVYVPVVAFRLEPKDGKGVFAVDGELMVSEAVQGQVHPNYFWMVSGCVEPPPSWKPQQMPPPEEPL
Phosphatidylinositol 4,5-bisphosphate 3-kinase catalytic subunit alpha isoform (Homo sapiens), sequence (P42336 whole entry, canonical isoform): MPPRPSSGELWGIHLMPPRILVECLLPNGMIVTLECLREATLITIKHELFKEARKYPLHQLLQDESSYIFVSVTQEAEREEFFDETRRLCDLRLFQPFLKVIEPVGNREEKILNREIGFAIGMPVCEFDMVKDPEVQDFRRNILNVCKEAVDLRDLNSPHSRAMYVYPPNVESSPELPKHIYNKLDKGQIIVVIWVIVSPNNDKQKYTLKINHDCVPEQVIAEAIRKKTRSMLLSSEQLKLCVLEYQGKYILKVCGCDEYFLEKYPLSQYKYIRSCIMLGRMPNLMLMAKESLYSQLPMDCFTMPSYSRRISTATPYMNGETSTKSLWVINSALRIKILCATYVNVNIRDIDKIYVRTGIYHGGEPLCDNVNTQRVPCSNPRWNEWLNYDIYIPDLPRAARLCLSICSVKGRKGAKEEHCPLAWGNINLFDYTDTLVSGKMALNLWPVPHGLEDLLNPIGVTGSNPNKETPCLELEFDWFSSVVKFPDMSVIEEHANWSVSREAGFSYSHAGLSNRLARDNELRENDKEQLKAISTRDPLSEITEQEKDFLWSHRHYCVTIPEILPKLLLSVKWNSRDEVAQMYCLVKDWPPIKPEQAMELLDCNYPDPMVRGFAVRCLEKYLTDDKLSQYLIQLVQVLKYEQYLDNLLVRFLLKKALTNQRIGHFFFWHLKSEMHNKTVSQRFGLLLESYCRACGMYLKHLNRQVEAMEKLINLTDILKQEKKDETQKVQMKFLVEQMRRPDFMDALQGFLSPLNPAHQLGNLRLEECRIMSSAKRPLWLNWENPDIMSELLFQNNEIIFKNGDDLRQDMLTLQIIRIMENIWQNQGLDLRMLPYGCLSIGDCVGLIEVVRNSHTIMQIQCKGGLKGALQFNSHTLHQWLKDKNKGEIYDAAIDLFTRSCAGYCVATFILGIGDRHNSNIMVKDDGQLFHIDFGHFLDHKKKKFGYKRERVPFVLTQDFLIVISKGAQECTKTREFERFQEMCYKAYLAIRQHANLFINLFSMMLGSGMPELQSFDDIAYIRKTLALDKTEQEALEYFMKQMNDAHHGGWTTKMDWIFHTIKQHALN

Take `CC1=C(C(=O)Nc2ccc3[nH]nc(C)c3c2)C(c2ccc(C(F)(F)F)cc2)CC(=O)N1` (stereo not given): the inhibition in [1] is 2.82%; in [2], -1.2%; in [3] it was -2.95%; in assay [4], 2.05%; in assay [5] it was 2.21%; in assay [6], 2.89%. Further, the inhibition in assay [7] is 3.84%; in [8] it was 4.33%; in [9], -1.82%; in assay [10] it was 0.96%; in assay [11], -1.2%; in assay [12], -0.06%. The inhibition is -2.04% in assay [13]; 1.79% in [14]; 2.97% in [15]; 3.27% in assay [16]; -5.37% in assay [17]; 2.18% in assay [18]. Moreover, the values for the inhibition in assay [19] and in [20] were 0.69% and 0.85%, respectively.

As to `CC1=C(C(=O)Nc2ccc3[nH]ncc3c2)C(c2ccc(F)cc2)N=C(c2ccc(C(F)(F)F)nc2)N1` (stereo not given), the inhibition in assay [1] is 1.85%; in assay [2], -1.07%; in [3], -0.7%; in assay [4] it was 2.87%; in [5] it was 4.33%; in assay [6], 2.9%. Further, the inhibition in assay [7] is 4.49%; in assay [8] it was 4.33%; in assay [9], -3.27%; in assay [10], -0.6%; in [11] it was 2.01%; in [12], 0%. Moreover, the inhibition in assay [13] is -2.07%; in assay [14], 2.45%; in assay [15] it was 2.14%; in assay [16], 7.64%; in assay [17], -0.7%; in [18] it was 2.1%. Further, the inhibition in assay [19] was -0.37%; in [20] it was 2.04%.

Consider `FC(F)(F)CNc1nccc(-c2cnn3ncccc23)n1`, for which the inhibition was 4.71% in assay [1]; -3.11% in assay [2]; -3.13% in assay [3]; 2.55% in assay [4]; 3.51% in assay [5]; 0.99% in assay [6]. In addition, the inhibition in assay [7] is 2.05%; in assay [8], 2.04%; in assay [9] it was 5.22%; in assay [10] it was -2.3%; in [11], -0.16%; in assay [12], -1.21%. The inhibition is -4.21% in assay [13]; 9.47% in assay [14]; 3.8% in assay [15]; 1.92% in assay [16]; 9.86% in assay [17]; 4.92% in assay [18]. In addition, the inhibition in [19] amounted to 5.42%; in [20], 6.69%.
